Reference: PubChem BioAssay AID1159580 (chemical genetic matrix, 2015)
Where “and” joins values, the source holds several entries; their conditions need not be identical. Equal entries are not always repeated. In all, about 5,500 compounds went through this assay and about 2,000 (36%) were called active. About 18% were inconclusive and are not listed. Rule as the data show it: active = normalized growth mostly below about 0.91 (no sharp cut-off); inconclusive = no clear call, values can overlap the other calls; inactive = mostly above about 0.92. The list shows a part of the results.

Experiment: chemical genetic growth profiling, strain panel (AID 1159580);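 also: tested at 20 µM; growth read once vehicle control cultures reached saturation at 30 °C; 1 = growth at the plate median or of vehicle wells; lower values mean less growth of the strain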
Settings: S. cerevisiae deletion strains, growth OD

Measured: normalized growth

C/C1=C/CC(C)(C)/C=C/C/C(C)=C/CC1
0.85 (active) and 1.03 (inactive): locus YHR030C, strain SLT2, stronger effect = lower value
active: locus YDL074C, strain BRE1, stronger effect = lower value 0.769 | locus YDR162C, strain NBP2, stronger effect = lower value 0.611 | locus YGR229C, strain SMI1, stronger effect = lower value 0.389 | locus YLR039C, strain RIC1, stronger effect = lower value 0.651 | locus YMR307W, strain GAS1, stronger effect = lower value 0.536 | locus YOR184W, strain ser1, stronger effect = lower value 0.865 | locus YPL055C, strain LGE1, stronger effect = lower value 0.76
inactive: locus YAL021C, strain ccr4, stronger effect = lower value 1.04 | locus YAL026C, strain drs2, stronger effect = lower value 0.983 | locus YAL030W, strain snc1, stronger effect = lower value 0.99 | locus YBL061C, strain skt5, stronger effect = lower value 0.985 | locus YBR009C, strain hhf1, stronger effect = lower value 0.983 | locus YBR021W, strain FUR4, stronger effect = lower value 0.95 | locus YBR023C, strain chs3, stronger effect = lower value 0.99 | locus YBR171W, strain sec66, stronger effect = lower value 0.953 | locus YBR229C, strain ROT2, stronger effect = lower value 1.03 | locus YBR231C, strain swc5, stronger effect = lower value 0.977 | locus YBR279W, strain paf1, stronger effect = lower value 0.999 | locus YCL011C, strain gbp2, stronger effect = lower value 1.02 | locus YCL016C, strain dcc1, stronger effect = lower value 1.01 | locus YCL029C, strain bik1, stronger effect = lower value 1.03 | locus YCL061C, strain MRC1, stronger effect = lower value 0.988 | locus YCL069W, strain vba3, stronger effect = lower value 0.991 | locus YCR088W, strain abp1, stronger effect = lower value 0.981 | locus YDL005C, strain med2, stronger effect = lower value 0.966 | locus YDL035C, strain GPR1, stronger effect = lower value 0.91 | locus YDL040C, strain nat1, stronger effect = lower value 0.987 | locus YDL101C, strain DUN1, stronger effect = lower value 1.01 | locus YDL185W, strain tfp1, stronger effect = lower value 1 | locus YDL192W, strain arf1, stronger effect = lower value 0.988 | locus YDR001C, strain nth1, stronger effect = lower value 0.985 | locus YDR069C, strain doa4, stronger effect = lower value 0.989 | locus YDR101C, strain arx1, stronger effect = lower value 0.991 | locus YDR137W, strain rgp1, stronger effect = lower value 0.973 | locus YDR159W, strain sac3, stronger effect = lower value 0.975 | locus YDR195W, strain ref2 0.951 | locus YDR297W, strain sur2, stronger effect = lower value 0.988 | locus YDR318W, strain mcm21, stronger effect = lower value 1.01 | locus YDR334W, strain swr1, stronger effect = lower value 0.981 | locus YDR335W, strain msn5, stronger effect = lower value 0.998 | locus YDR388W, stronger effect = lower value 0.998 | locus YDR392W, strain spt3, stronger effect = lower value 0.961 | locus YDR502C, strain sam2, stronger effect = lower value 0.983 | locus YEL003W, strain gim4, stronger effect = lower value 0.983 | locus YEL037C, strain rad23, stronger effect = lower value 0.984 | locus YEL061C, strain CIN8 (second series), stronger effect = lower value 0.982 | locus YEL061C, strain CIN8, stronger effect = lower value 0.988 | locus YER015W, strain faa2, stronger effect = lower value 1 | locus YER016W, strain bim1, stronger effect = lower value 0.987 | locus YER110C, stronger effect = lower value 1.01 | locus YER111C, strain swi4, stronger effect = lower value 0.968 | locus YER155C, strain BEM2 (second series), stronger effect = lower value 1.01 | locus YER155C, strain BEM2, stronger effect = lower value 1 | locus YER167W, strain BCK2, stronger effect = lower value 0.98 | locus YFR010W, strain ubp6, stronger effect = lower value 0.978 | locus YGL078C, strain dbp3, stronger effect = lower value 0.985 | locus YGL086W, strain mad1, stronger effect = lower value 1 | locus YGL167C, strain pmr1, stronger effect = lower value 0.977 | locus YGL173C, strain kem1, stronger effect = lower value 0.96 | locus YGL227W, strain vid30, stronger effect = lower value 0.978 | locus YGL240W, strain doc1, stronger effect = lower value 0.956 | locus YGL248W, strain PDE1, stronger effect = lower value 1.01 | locus YGL253W, strain hxk2, stronger effect = lower value 0.957 | locus YGR135W, strain pre9, stronger effect = lower value 0.967 | locus YGR252W, strain gcn5, stronger effect = lower value 1.01 | locus YHR013C, strain ard1, stronger effect = lower value 1 | locus YHR027C, strain rpn1, stronger effect = lower value 0.97 | locus YHR079C, strain IRE1 (second series), stronger effect = lower value 1.01 | locus YHR079C, strain IRE1, stronger effect = lower value 1.02 | locus YHR094C, strain hxt1, stronger effect = lower value 1.01 | locus YHR129C, strain ARP1, stronger effect = lower value 1.01 | locus YHR142W, strain chs7, stronger effect = lower value 1 | locus YHR200W, strain rpn10, stronger effect = lower value 1.01 | locus YIL066C, strain RNR3, stronger effect = lower value 1.01 | locus YIL073C, strain SPO22, stronger effect = lower value 0.95 | locus YIL125W, strain kgd1, stronger effect = lower value 0.991 | locus YIR030C, strain dcg1, stronger effect = lower value 1 | locus YJL092W, strain hpr5, stronger effect = lower value 0.988 | locus YJL095W, strain BCK1 (second series), stronger effect = lower value 1 | locus YJL095W, strain BCK1, stronger effect = lower value 0.831 and 1.06 | locus YJL115W, strain asf1, stronger effect = lower value 0.988 | locus YJL129C, strain trk1, stronger effect = lower value 0.981 | locus YJL134W, strain LCB3, stronger effect = lower value 1 | locus YJL154C, strain vps35, stronger effect = lower value 0.981 | locus YJL164C, strain tpk1, stronger effect = lower value 1.01 | locus YJL166W, strain qcr8, stronger effect = lower value 0.985 | locus YJL168C, strain set2, stronger effect = lower value 1.02 | locus YJL187C, strain SWE1 (second series), stronger effect = lower value 0.976 | locus YJR043C, strain POL32, stronger effect = lower value 0.964 | locus YJR066W, strain TOR1, stronger effect = lower value 0.986 | locus YKL009W, strain mrt4, stronger effect = lower value 0.962 | locus YKL068W, stronger effect = lower value 0.991 | locus YKL085W, strain MDH1 (second series), stronger effect = lower value 0.963 | locus YKL085W, strain MDH1, stronger effect = lower value 0.963 | locus YKL160W, strain elf1, stronger effect = lower value 1.02 | locus YKR001C, strain vps1, stronger effect = lower value 0.98 | locus YKR026C, strain gcn3, stronger effect = lower value 0.983 | locus YKR091W, strain srl3, stronger effect = lower value 0.987 | locus YLL001W, strain dnm1, stronger effect = lower value 1 | locus YLL026W, stronger effect = lower value 0.99 | locus YLL041C, strain sdh2, stronger effect = lower value 0.998 | locus YLR027C, strain aat2, stronger effect = lower value 1.01 | locus YLR058C, strain SHM2, stronger effect = lower value 1.01 | locus YLR102C, strain apc9, stronger effect = lower value 1.01 | locus YLR113W, strain HOG1, stronger effect = lower value 1.02 | locus YLR221C, strain rsa3, stronger effect = lower value 0.961 | locus YLR258W, strain gsy2, stronger effect = lower value 0.998 | locus YLR262C, strain YPT6 (second series), stronger effect = lower value 0.994 | locus YLR262C, strain YPT6, stronger effect = lower value 0.789 | locus YLR268W, strain sec22, stronger effect = lower value 1 | locus YLR320W, strain mms22, stronger effect = lower value 0.968 | locus YLR330W, strain CHS5, stronger effect = lower value 0.974 | locus YLR342W, strain FKS1 (second series), stronger effect = lower value 0.986 | locus YLR342W, strain FKS1, stronger effect = lower value 0.989 | locus YLR357W, strain rsc2, stronger effect = lower value 0.968 | locus YLR370C, strain arc18, stronger effect = lower value 1.01 | locus YLR371W, strain rom2, stronger effect = lower value 0.998 | locus YLR384C, strain iki3, stronger effect = lower value 0.984 | locus YLR418C, strain cdc73, stronger effect = lower value 0.929 | locus YML016C, strain PPZ1, stronger effect = lower value 1.04 | locus YML032C, strain rad52, stronger effect = lower value 0.99 | locus YML120C, strain ndi1, stronger effect = lower value 1 | locus YML124C, strain tub3, stronger effect = lower value 1.01 | locus YMR058W, strain fet3, stronger effect = lower value 0.992 | locus YMR078C, strain ctf18, stronger effect = lower value 1.01 | locus YMR125W, strain sto1, stronger effect = lower value 1.01 | locus YMR129W, stronger effect = lower value 0.992 | locus YMR205C, strain PFK2, stronger effect = lower value 0.994 | locus YMR223W, strain ubp8, stronger effect = lower value 1 | locus YMR231W, strain pep5, stronger effect = lower value 0.966 | locus YNL067W, strain RPL9B, stronger effect = lower value 0.869 | locus YNL071W, strain lat1, stronger effect = lower value 0.998 | locus YNL183C, strain NPR1, stronger effect = lower value 0.995 | locus YNL209W, strain ssb2, stronger effect = lower value 1 | locus YNL233W, strain BNI4, stronger effect = lower value 0.96 | locus YNL250W, strain rad50, stronger effect = lower value 0.973 | locus YNL271C, strain bni1, stronger effect = lower value 0.998 | locus YNL298W, strain CLA4, stronger effect = lower value 0.989 | locus YNL307C, strain MCK1, stronger effect = lower value 1.02 | locus YNL322C, strain KRE1 (second series), stronger effect = lower value 0.979 | locus YNL322C, strain KRE1, stronger effect = lower value 0.973 | locus YNR049C, strain mso1, stronger effect = lower value 0.976 | locus YNR052C, strain pop2, stronger effect = lower value 0.964 | locus YOL006C, strain TOP1, stronger effect = lower value 0.917 | locus YOL012C, strain htz1 1.09 | locus YOL147C, strain pex11, stronger effect = lower value 1.02 | locus YOR001W, strain rrp6, stronger effect = lower value 0.944 | locus YOR061W, strain CKA2, stronger effect = lower value 1.03 | locus YOR069W, strain VPS5, stronger effect = lower value 1.02 | locus YOR070C, strain gyp1, stronger effect = lower value 0.983 | locus YOR080W, strain dia2, stronger effect = lower value 0.969 | locus YOR083W, strain WHI5, stronger effect = lower value 1.02 | locus YOR106W, strain vam3, stronger effect = lower value 0.995 | locus YOR136W, strain idh2, stronger effect = lower value 0.995 | locus YOR144C, strain elg1, stronger effect = lower value 1.01 | locus YOR231W, strain MKK1, stronger effect = lower value 1.02 | locus YOR265W, strain rbl2, stronger effect = lower value 0.997 | locus YOR270C, strain vph1, stronger effect = lower value 0.932 | locus YOR290C, strain snf2, stronger effect = lower value 0.995 | locus YOR316C, strain cot1, stronger effect = lower value 1.01 | locus YPL051W, strain arl3, stronger effect = lower value 0.991 | locus YPL078C, strain atp4, stronger effect = lower value 1.01 | locus YPL106C, strain sse1, stronger effect = lower value 1.03 | locus YPL240C, strain hsp82, stronger effect = lower value 1.02 | locus YPL241C, strain CIN2, stronger effect = lower value 1.02 | locus YPL256C, strain CLN2, stronger effect = lower value 1.06 | locus YPR119W, strain clb2, stronger effect = lower value 1.01 | locus YPR141C, strain kar3, stronger effect = lower value 1 | locus YPR163C, strain tif3, stronger effect = lower value 1.01 | locus YPR167C, strain met16, stronger effect = lower value 1.01 | strain wtn01, stronger effect = lower value 0.993
